# Only some compounds are listed: those with a hit (about 1.9% of all), similar ones and a draw of the others.
# Hsp90 inh: displaces geldanamycin probe from tumor Hsp90; P07900; NCI-N417 lysate Hsp90, Cy3B-geldanamycin FP displacement; inhibition, % at 30 µM; 64,000 compounds, 0.35% hits; AID 429;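 active = inhibition above 50%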;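 also: 0% = tracer plus lysate wells and 100% = tracer alone without lysate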
# Her2 expr inh: Her2 kinase expression inhibition; P04626; SKBR-3 HER2 protein level, AlphaScreen, 18-24 h; hits give low values; HER2 level % of control, % at 10 µM; 65,000 compounds, 0.69% hits;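 active = HER2 level under 5% of the carrier-only control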;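 also: 100% = DMSO carrier and 0% = 500 nM PU-H71 HSP90 inhibitor; lower value means stronger loss of Her2 protein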
# SKBR3 24h inh: SK-BR-3 proliferation inhibitors; SK-BR-3 viability, CellTiter-Glo ATP luminescence, 24 h; hits give low values; AID 847; 41,000 compounds, 0.47% hits; viability, % at 10 µM;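 active = viability at or below the median of all test compounds minus 3 SD, in both replicates if run twice, cut at about 45% in these data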;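 also: 100% = median untreated cell wells and 0% = median positive control drug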
# TNAP act mid DEA: activators of human TNAP at intermediate phosphate acceptor | P05186 | purified TNAP, CDP-star luminescence, 100 mM DEA, 30 min; hits give high values; scale: 0 levamisole-inhibited, 1 vehicle-only enzyme | activation factor at 20 µM | 64,000 tested, under 10 active;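 active = activation factor of at least 2 at 20 µM, relative to controls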
# S1P1 ag-PAM: S1P1 (human) agonism or agonism potentiation | S1P1 CRE-bla cells, forskolin, beta-lactamase FRET, potentiator mode; S1P1 agonist co-added at EC20, 2 nM; 100% = saturating reference agonist, 0% = basal | activation, % at 9.5 µM | 56,000 compounds, 0.57% hits | AID 449 | P21453;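 active = activation above a cutoff set at the mean activation of all tested compounds plus 3 SD, cut at about 54% in these data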;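 also: forskolin at 4 µM as EC80 and the EC20 agonist is SEW2871; 100% = SEW2871 at its EC100 plus forskolin at EC80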
# BAP1 inh: blocks human BAP1 ubiquitin-AMC hydrolysis; AID 436; Q92560; 72,000 compounds, 0.48% hits; recombinant BAP1, Ub-AMC hydrolysis fluorescence kinetic; hits give low values; activity remaining (% of control), % at 20 µM;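 active = activity remaining at or below 50% of control, provided the compound also passes the data quality filters; inactive = the rest, including low values that fail the filters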;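 also: 100% = DMSO wells rate and 0% = substrate alone blank rate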
# BAP1 inh conf: confirmation of human BAP1 enzyme inhibitors; shares compounds with BAP1 inh; purified BAP1, Ub-ethyl ester hydrolysis, HPLC; hits give low values; % of control activity, % at 20 µM; 310 compounds, 8% hits; AID 753;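 active = percent of control activity at or below 60%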
# Starred values were filed as active, the others as inactive; / = not tested or not shown.
SMILES,Hsp90 inh,Her2 expr inh,SKBR3 24h inh,TNAP act mid DEA,S1P1 ag-PAM,BAP1 inh,others
C=CCn1c(O)c(C(C)=NCc2cccnc2)c(=O)[nH]c1=O,0,101,92,0.9,-7,100,
O=C(COc1ccccc1)N1CCN(C2CCCC2)CC1,1,-4.8*,110,1,-3,76,
Cc1ccc2cccc(OC(=O)N(C)c3ccccc3)c2n1,1,99,119,1,-21,105,
CCS(=O)(=O)N1CCC(C(=O)N2CCC3(CC2)OCCO3)CC1,-3,92,/,0.9,3,105,
Nc1c(C(=O)NCCc2ccccc2)c2nc3ccccc3nc2n1CCN1CCOCC1,-4,-5.1*,2.9*,0.9,-116,59,
O=C(NC1(C(F)(F)F)Oc2ccccc2O1)N1CCC2(CC1)OCCO2,/,107,96,/,/,/,
Cc1cccc(C)c1NC1=NCCCS1,-1,-9.3*,/,0.9,-4,142,
Cn1ncnc2c(=O)n(C)c(=O)nc1-2,91*,1.0*,5.5*,1,130*,60,
CN(C)[C@@H]1C(=O)C(C(N)=O)=C(O)[C@@]2(O)C(=O)C3=C(O)c4c(O)ccc(Cl)c4[C@@](C)(O)C3C[C@@H]12 (some centres not stated),-1,104,85,0.9,-17,125,
COc1cc(C=C(C#N)C#N)cc(O)c1O,69*,/,/,/,/,93,
CC12NC(Cc3ccccc31)c1ccccc12 (configuration not stated),3,/,/,/,/,91,
N#CC(=Cc1ccc(O)c(O)c1)C(N)=S,52*,/,/,/,/,82,
COc1ccc(CCNCc2cccc(Cl)c2)cc1OC,/,/,/,/,/,73,
COc1cc(C[C@@H](C)N)c(OC)cc1I,-2,/,/,/,/,99,
CCCCCn1c(=O)c(C(=O)Nc2ccncc2)c(O)c2ccccc21,0,22,115,0.9,-4,35*,
C[C@@]1(CO)[C@H](O)CC[C@@]2(C)[C@H]1CC[C@H]1C[C@@H]3C[C@@]12CC[C@]3(O)CO,-1,-15*,126,0.8,-16,70,
C=CCOC(=O)C1=C(C)OC(N)=C(C#N)[C@@]12C(=O)N(CC(N)=O)c1ccccc12,-7,106,81,0.9,3,91,
CCC(=NCCCN1CCOCC1)c1c(O)n(Cc2ccccc2)c(=O)[nH]c1=O,-2,97,117,0.9,-10,106,
CCCCCn1c(=O)c(C(=O)NCc2ccncc2)c(O)c2ccccc21,-5,54,103,0.9,64,/,
C=CCn1c(O)c(C(C)=NCc2cc(OC)cc(OC)c2)c(=O)[nH]c1=O,1,72,38*,0.9,6,104,
N#CC(C#N)=Cc1ccc(O)c(O)c1,63*,/,/,/,/,79,
CCN(CC)CCCN=Cc1c(O)n(-c2ccccc2F)c(=O)[nH]c1=O,-4,89,97,0.9,-12,95,
COc1ccc(CCNC(=O)c2c(N)n(CCN3CCOCC3)c3nc4ccccc4nc23)cc1,-2,57,120,0.9,-40,116,
O=C(NC1(C(F)(F)F)Oc2ccc(Cl)cc2O1)N1CCC2(CC1)OCCO2 (configuration not stated),64*,178,65,0.9,/,92,
CN(C)[C@@H]1C(=O)C(C(N)=O)=C(O)[C@@]2(O)C(=O)C3=C(O)c4c(O)cccc4[C@@](C)(O)[C@H]3C[C@@H]12,72*,87,98,0.8,5,/,
CC(=NCC1CCCO1)c1c(O)n(C)c(=O)n(C)c1=O (configuration not stated),-2,110,111,0.9,-11,95,
CCOC(=O)c1cn2nc(OP(=S)(OCC)OCC)cc2nc1C,-6,103,81,1,-18,96,
C[C@H]1CCCC(=O)CCCCCc2cc(O)cc(O)c2C(=O)O1,88*,57,101,0.9,10,124,
N=C(N)c1c(O)n(C2CCCCC2)c(=O)n(C2CCCCC2)c1=O,0,-6.5*,2.8*,0.9,19,112,
CCCCCCn1c(=O)c(C(=O)Nc2c(C)n(C)n(-c3ccccc3)c2=O)c(O)c2ccccc21,1,93,102,1,-8,31*,BAP1 inh conf=95

# Bioassay records as filed in PubChem.
